Among the data in PubChem BioAssay AID588342 (National Center for Advancing Translational Sciences (NCATS), 2011) are Potency values, retold here.

The campaign covered roughly 360,000 compounds. About 25,000 (6.9%) were called active. Where a call stands in place of a potency, no number is given. Another 9% or so got no clear call; they are omitted. Calls follow the shape of the dose curve; as a rule, active = well fitted inhibition curve with a large enough effect; inconclusive = small, poorly fitted or top-dose-only effect; inactive = flat fitted curve, though single readings scatter. This excerpt belongs to a sample that is enriched for actives.
Potency is read from the fitted curve at half-maximal effect.

Luciferin 4-monooxygenase (Photinus pyralis), sequence (P08659 whole entry, looked up): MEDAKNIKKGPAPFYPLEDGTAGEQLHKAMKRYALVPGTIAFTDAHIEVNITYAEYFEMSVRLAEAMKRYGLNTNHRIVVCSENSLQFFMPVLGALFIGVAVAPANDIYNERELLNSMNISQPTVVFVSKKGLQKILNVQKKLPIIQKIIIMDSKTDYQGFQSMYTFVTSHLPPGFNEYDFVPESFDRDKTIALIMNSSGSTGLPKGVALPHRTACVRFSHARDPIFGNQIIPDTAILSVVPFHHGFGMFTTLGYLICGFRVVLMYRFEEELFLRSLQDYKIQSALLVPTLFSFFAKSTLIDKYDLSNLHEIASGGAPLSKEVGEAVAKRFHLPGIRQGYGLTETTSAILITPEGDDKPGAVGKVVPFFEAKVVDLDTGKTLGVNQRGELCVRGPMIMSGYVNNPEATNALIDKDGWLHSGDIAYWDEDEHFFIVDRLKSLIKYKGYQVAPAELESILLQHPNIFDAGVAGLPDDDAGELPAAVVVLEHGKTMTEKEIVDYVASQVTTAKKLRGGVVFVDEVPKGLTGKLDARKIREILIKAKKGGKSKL

In the assay the target is Luciferin 4-monooxygenase (Photinus pyralis) (UniProt P08659). Nature of the assay: qHTS profiling assay for firefly luciferase inhibitor/activator using purifed enzyme and Km concentrations of substrates (counterscreen for miR-21 project). Also: nearly all actives have a fitted effect of over 55% in size. Conditions: purified FLuc, luminescence inhibition; series mostly up to 57.5 µM. The method in brief:
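Purified P. pyralis luciferase, 10 nM final, with Km-level 10 uM D-luciferin and 10 uM ATP in 50 mM Tris acetate pH 7.5, 10 mM Mg acetate, 0.01% Tween-20, 0.05% BSA; 6-point qHTS titration about 60 µM downward; luminescence read.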
In general terms: qHTS replaces the single test concentration by a dilution series.
Turning to `COc1ccc(OCC(=O)Nc2ccc(NC(=O)c3ccco3)c(C)c2)cc1`, the Potency result was “inactive”.
The entry for `CCOc1cc(C(=O)NCCc2csc3nc(-c4ccc(C)cc4)nn23)cc(OCC)c1OCC` is “inactive”; for `CCOC(=O)CSc1nnc(NC(=O)c2cccc(S(=O)(=O)N3CCCCC3)c2)s1` it is “inactive”; for `Cc1ccnc(N2CCCC(C(=O)Nc3cc(F)ccc3C)C2)n1` (centres undefined) it is “inactive”.
Take `COc1ccc(Cn2c(=S)[nH]c3cc(C(=O)N4CCCCC4)ccc3c2=O)cc1`: the Potency entry is “inactive”.
`Oc1c(CN2CCCC2)cc(COCc2ccccc2)c2cccnc12`: the Potency entry is “inactive”.
The entry for `Cc1cccc(NC(=O)CSc2nc(-c3ccco3)cc(C(F)(F)F)n2)c1C` is “inactive”.
For `Cc1ccc(CC(=O)Nc2ccc(S(=O)(=O)N3CCOCC3)cc2)cc1C`, the Potency result was “inactive”.
As to `Cc1ccc2nc(-c3cccc(Br)c3)cc(C(=O)Nn3cnnc3)c2c1`, the Potency is 0.536 µM (active).
For `O=S(=O)(Cc1nnnn1-c1ccccc1)c1ccccc1`, the Potency entry is “inactive”.
For `O=C(CNC(=O)c1ccccc1F)c1ccc(Br)cc1` the value was 2.69 µM (active); for `O=c1c2ccccc2c(-c2ccc(F)cc2)nn1-c1ccc(C(F)(F)F)cc1`, “inactive”; for `CC(=O)COc1ccc2c(-c3ccccc3)cc(=O)oc2c1`, 16.9 µM (active).
Regarding `O=S1(=O)CCC(NC(=S)SCc2ccccc2Br)C1` (centres undefined), the Potency entry was “inactive”.
With `Cc1ccc(S(=O)(=O)c2ccc(Cl)cc2)cc1S(=O)(=O)NC(C(=O)O)C(C)C` (centres undefined), the Potency result was “inactive”.
For `O=C1C=C(c2cccc(Cl)c2)C[C@@H](c2ccc(F)cc2)C1` the value was “inactive”; for `O=C(c1cc(COc2cccc(C(F)(F)F)c2)on1)N1CCSCC1`, “inactive”.
Take `COc1ccccc1/C=N/N1CCN(Cc2ccccc2Cl)CC1`: the Potency entry is “inactive”.
`CCCn1c(=N)c(C(=O)NCc2ccccc2)cc2c(=O)n3cccc(C)c3nc21`: the Potency result was “inactive”.
For `O=c1cc(COc2cccc(C(F)(F)F)c2)nc2sc3c(n12)CCCC3` the value was “inactive”; for `Cc1ccc2oc(=O)c3cnn(CC(=O)NCc4ccccc4Cl)c3c2c1`, “inactive”.
Turning to `Cc1sc2ncnc(Sc3nc4ccccc4s3)c2c1C`, the Potency result is “inactive”.
The entry for `CCC(=O)Nc1c(C(=O)N2CCN(c3ccc(F)cc3)CC2)oc2ccccc12` is “inactive”.
`COc1ccc2c(CC(=O)OCC(=O)Nc3ccccc3[N+](=O)[O-])coc2c1`: the Potency entry was “inactive”.
In the case of `COC(=O)c1scc(-c2ccccc2)c1S(=O)(=O)Nc1ccccc1`, the Potency result is “inactive”.
The entry for `Cc1ccc2c(c1)N(CC(=O)NCC1CCCO1)C(=O)CO2` (centres undefined) is “inactive”; for `Cc1ccc(NC(=S)NC2CCCC2)cc1` it is 10.7 µM (active).
For `Cc1cccc(NC(=O)c2nnn(CC(=O)Nc3ccc(C(C)C)cc3)c2N)c1C` the value was “inactive”; for `COc1ccccc1-c1sc2ccccc2c1-c1ccc(C(C)=O)cc1`, 15.1 µM (active).
Take `COc1cc2c(cc1OC)CN(CC(=O)Nc1ccc(F)cc1)CC2`: the Potency result was “inactive”.
For `O=C(O)CCn1c(Cc2ccccc2)nc2ccccc21`, the Potency entry is “inactive”.
`COc1ccc(-n2nc(C(=O)NCC(=O)N3CCN(c4ccccc4OC)CC3)c3ccccc3c2=O)c(OC)c1`: the Potency is 1.69 µM (active).
As for `COc1cc(/C=N/NC(=O)CNC(=O)c2ccncc2)ccc1OC(C)=O`, the Potency entry was “inactive”.
For `CCCCC(=O)Nc1cc(C)c2c(=O)oc3ccccc3c2n1` the value was “inactive”; for `COc1ccc(CN(C)Cc2nc3cc(OC)c(OC)cc3c(=O)[nH]2)c(OC)c1`, “inactive”; for `COc1cc(SC)ccc1C(=O)NCCOc1ccccc1Cl`, 6.01 µM (active).
For `Nc1nc(-c2sc3nc4c(cc3c2N)CCCC4)nc(N2CCOCC2)n1`, the Potency was 0.675 µM (active).
Turning to `CCCCCCCCC(=O)NCCOc1ccccc1`, the Potency result was “inactive”.
Turning to `COc1ccc(CCCc2nnc(SCc3nc4ccccc4c(=O)[nH]3)n2C)cc1`, the Potency entry is “inactive”.
On to `COc1cccc(C(=O)n2ccc(-c3cccs3)n2)c1`, for which the Potency is 3.38 µM (active).
As for `O=C(Cn1ncc2c3ccccc3n(Cc3ccccc3)c2c1=O)NC1CCCCCC1`, the Potency result was “inactive”.
Consider `Cc1cc(C)c2oc(-c3cccc(NC(=O)c4cccc(F)c4)c3C)nc2c1`, for which the Potency is 0.849 µM (active).
For `COc1ccc2nc(Nc3nc4cc5c(cc4s3)OCCO5)sc2c1`, the Potency was 9.53 µM (active).
Consider `COCCn1c(CCC(=O)Nc2cc(C)ccc2C)nc2cccnc21`, for which the Potency entry is “inactive”.
Regarding `Cc1cc(C)nc(Nc2ncn[nH]2)n1`, the Potency result was “inactive”.
Regarding `CC(NC(=O)c1ccco1)C(=O)Nc1nc(-c2ccccn2)cs1` (centres undefined), the Potency result was “inactive”.
For the compound `CCOC(=O)c1csc(NC(=O)Nc2cccc(OC)c2)n1`, the Potency result is “inactive”.
On to `O=S(=O)(NCc1ccccc1Cl)c1cnc[nH]1`, for which the Potency result is “inactive”.
`O=C(c1cccc(Br)c1)N1CCN(Cc2cc(=O)n3nc(-c4ccccc4)sc3n2)CC1`: the Potency result was “inactive”.
Consider `Cc1ccc(Cl)cc1N1CCN(C(=O)CN2C(=O)COc3ccc(S(=O)(=O)N4CCOCC4)cc32)CC1`, for which the Potency entry was “inactive”.
For the compound `O=C(NNC(=O)C1CCC1)c1ccccc1`, the Potency result was “inactive”.
For `CCc1cc(C(=O)c2ccc(OC)cc2)c(NC(=O)CN2CCN(C)CC2)s1` the value was “inactive”.
On to `Cc1onc(-c2ccc(F)cc2F)c1C(=O)Nc1cccc(C(F)(F)F)c1`, for which the Potency result is “inactive”.
For `O=C(CN1C(=O)CCn2nc(-c3ccccc3)cc21)NCc1ccccc1`, the Potency result was “inactive”.
With `COc1ccc(N2CCN(c3nc(-c4ccccc4F)nc4ccccc34)CC2)cc1`, the Potency result is “inactive”.
Consider `CCCCN(C)c1nnc(NC(=O)Nc2ccc(Br)c(C)c2)s1`, for which the Potency result is “inactive”.
For the compound `COCCN(CCOC)c1nc(N)c2c(N)nc3c(c2c1C#N)CC(=O)N3Cc1ccc(Cl)cc1`, the Potency result is “inactive”.
`CC(=O)Nc1nc2ccccc2n1Cc1ccc(C)cc1`: the Potency result is “inactive”.
With `CCOc1cc(NC(=S)NCCCOC)c(OCC)cc1NC(=O)c1ccco1`, the Potency entry is “inactive”.
Regarding `O=C(Oc1ccc(F)cc1)N1CCOCC1`, the Potency result is “inactive”.
On to `CN(CC#CCC(c1ccccc1)c1ccccc1)C(C)(C)C`, for which the Potency entry was “inactive”.
With `COc1ccc(CNc2nc(-c3ccc(Cl)cc3)nn2C(=O)c2ccccc2)cc1`, the Potency result was “inactive”.
The entry for `CCc1nc2nc(C)cc(Nc3ccc(F)c(Cl)c3)n2n1` is “inactive”; for `CCOc1ccc(C(C(=O)NCCOC)N(CCOC)C(=O)CCC(=O)Nc2ccccn2)cc1` (centres undefined) it is “inactive”; for `Cc1ccc2c(=O)cc(C(=O)Nc3sc4c(c3C(=O)NCc3cccnc3)CCCC4)oc2c1` it is “inactive”.
For `Cc1ccc2nc(-c3ccc(Br)cc3)cn2c1` the value was 0.0849 µM (active).
For `Cc1ccc(C)c(N2CCN(C(=O)C3CCC(CNS(=O)(=O)c4cccs4)CC3)CC2)c1` (centres undefined), the Potency entry was “inactive”.
`Cc1cc(C)cc(Nc2ncnc3onc(-c4ccc(F)cc4)c23)c1`: the Potency entry was “inactive”.
In the case of `Cc1ccc2nc(-c3ccccn3)cc(C(=O)Nc3ccc4c(c3)OCO4)c2c1`, the Potency entry was “inactive”.
As for `COc1ccccc1/C=C1\SC(=O)N(CCC(=O)N(C)C2CCS(=O)(=O)C2)C1=O` (centres undefined), the Potency is 16.9 µM (active).
`O=C(CSc1ccccc1)Nc1nnc(/C=C/c2ccccc2)s1`: the Potency result is “inactive”.
As for `Cc1ccc(C)n1-c1nnc(N2CCC(C(=O)NCc3ccccc3Cl)CC2)s1`, the Potency result was “inactive”.
The entry for `CCC(=O)N1CCc2cc(Br)cc(S(=O)(=O)NCc3ccc(Cl)cc3)c21` is “inactive”.
On to `O=C(OCC(=O)N1CCCC1=O)c1cc(S(=O)(=O)N2CCOCC2)ccc1Cl`, for which the Potency result was “inactive”.
The entry for `CCCOC(=O)C1=C(C)NC2=C(C(=O)C(C(=O)OC)C(C)C2)C1c1ccc(N(C)C)cc1` (centres undefined) is “inactive”; for `COCCN(C(=O)c1ccco1)c1nnc(-c2ccc(OC)cc2)s1` it is 21.3 µM (active).
The entry for `COc1cccc(NC(=O)N2CCCC2C(=O)NC2CCCCC2)c1` (centres undefined) is “inactive”; for `COc1ccc(C2CC(c3cccs3)=NN2c2ccccc2)cc1` (centres undefined) it is 21.3 µM (active); for `Cc1cc(NC(=O)c2ccccc2C)no1` it is 15.1 µM (active).
As for `O=C(Oc1cccc(NC2=NS(=O)(=O)c3ccccc32)c1)c1ccncc1`, the Potency is 26.9 µM (active).
As to `CCOc1ccc(NC(=O)c2cccc3c2C(=O)N(CC2CCCO2)C3)cc1` (centres undefined), the Potency is 8.49 µM (active).
With `COC(=O)c1cc(Oc2ccc(S(=O)(=O)N3CCOCC3)cc2[N+](=O)[O-])cc(C(=O)OC)c1`, the Potency entry was “inactive”.
The entry for `O=C(NCCCN1CCN(c2cccc(Cl)c2)CC1)c1nnc(Cc2ccc(F)cc2Cl)o1` is “inactive”; for `COc1ccc(Br)cc1CN1CCN(C(=O)c2cccc(OC)c2OC)CC1` it is “inactive”.
Take `CSc1c(SCc2ccccc2)cnn(Cc2ccccc2)c1=O`: the Potency result is “inactive”.
In the case of `Cc1cccc(N2CCN(c3c(CN4CCCC4)c(=O)oc4ccccc34)CC2)c1C`, the Potency result is “inactive”.
For the compound `COc1ccc2oc(C(=O)NCc3ccco3)c(C)c2c1`, the Potency is 16.9 µM (active).
With `O=C(COc1ccccc1F)Nc1ccc(C(=O)OCc2cc(=O)n3nc(C4CC4)sc3n2)cc1`, the Potency entry was “inactive”.
As to `CCc1ccc(Oc2coc3cc(OC(=O)c4cc5ccccc5oc4=O)ccc3c2=O)cc1`, the Potency result is “inactive”.
Consider `O=C(CSc1oc(-c2ccc(F)cc2)nc1S(=O)(=O)c1ccc(Br)cc1)NC1CCCCC1`, for which the Potency entry is “inactive”.
For `CCOC(=O)c1ccc(NC(=O)CNC(=O)c2ccco2)cc1`, the Potency entry is “inactive”.
Consider `O=C(/C=C/NCc1ccc(F)cc1)c1ccccc1`, for which the Potency was 16.9 µM (active).
The entry for `O=C(CSc1nc2nccnc2c(=O)n1CCc1c[nH]c2ccccc12)Nc1ccccc1F` is “inactive”.
On to `Cc1ccc(Cl)cc1NC(=O)CSc1nc2ccccc2nc1Cc1ccccc1`, for which the Potency result is “inactive”.
Take `Cc1nccn1CC(=O)N/N=C/c1ccc(O)c(O)c1`: the Potency entry is “inactive”.
In the case of `CCOC(=O)c1cc2c(=O)n3ccccc3nc2n(CC2CCCO2)c1=NC(=O)c1ccc(C(C)(C)C)cc1` (centres undefined), the Potency entry was “inactive”.
Regarding `Cc1ccccc1-n1c(SCC(=O)NCc2cccs2)nnc1-c1ccncc1`, the Potency entry was “inactive”.
The entry for `COC(=O)C1CCN(C(=O)c2ccc3oc(Cc4ccc(Cl)cc4)nc3c2)CC1` is “inactive”; for `Cc1[nH]n(C)c(=O)c1C(=O)c1c(-c2c(Cl)cccc2Cl)noc1C` it is “inactive”.
For `CCN(CC(=O)NCc1ccc(Cl)cc1)C(=O)c1c(C)noc1C` the value was “inactive”; for `COc1ccc2c(c1)C=C(C(=O)NCc1cc(Br)ccc1OC)CO2`, “inactive”; for `Nc1c(N(CCCO)C(=O)C2CCCC2)c(=O)[nH]c(=O)n1Cc1ccccc1`, “inactive”.
Take `Cc1cc(F)ccc1NS(=O)(=O)c1ccc(-n2cccn2)cc1`: the Potency entry was “inactive”.
Take `Cc1cccc(C)c1Nc1nnc(SCC(=O)Nc2sccc2C#N)s1`: the Potency entry was “inactive”.
